Laboratory results taken from PubChem BioAssay (NCATS).
Records with an inconclusive call do not appear. Active and inactive are the calls of the source. Calls follow the shape of the dose curve; as a rule, active = well fitted inhibition curve with a large enough effect; inconclusive = small, poorly fitted or top-dose-only effect; inactive = flat fitted curve, though single readings scatter. Square brackets hold non-standard residues; d marks the D form. Peptide text beside a SMILES is read from it. ξ: configuration not given here. ξL = CC(C)CC(N)C(=O)O

Assay: qHTS for Inflammasome Signaling Inhibitors: IL-1-beta AlphaLISA screen against the NCATS CANVASS Library (AID 1347379);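 also: human THP-1 cells primed with LPS then triggered with ATP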;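 as to activity change, negative = inhibition: lower signal means less IL-1B release which is the wanted effect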
Settings: THP-1 LPS/ATP, IL-1B AlphaLISA secretion, 16 h; series mostly up to 57.5 µM; activity change, negative = inhibition: at the top concentration; outcome: at the top concentration
Excerpt: Natural products and their derivatives continue to be wellsprings of nascent therapeutic potential. However, many laboratories have limited resources for biological evaluation, leaving their previously isolated or synthesized compounds largely or completely untested. To address this issue, the Canvass library of natural products was assembled (https://tripod.nih.gov/canvass), in collaboration with academic and industry researchers, for quantitative high-throughput screening (qHTS) across a diverse set of cell-based and biochemical assays. The pure (>85% purity by liquid chromatography/mass spectrometry [LC/MS]) Canvass library of 346 natural products were submitted by 45 academic laboratories and companies around the world. We collected pure natural products to circumvent deconvolution and structure elucidation due to time and resource limitations. The library was formatted into 1536-well plates and evaluated in 50 qHTS (in an 11-pnt concentration series) bioassays with broad scope of disease-relevant mechanisms. The resulting data set from 50 different assays was then systematically analyzed to identify overall trends and specific natural products with interesting biological activities. Reported herein are the results of each individual qHTS and their corresponding assay protocol. A qHTS assay, based on AlphaLISA technology, was developed to screen the NCATS CANVASS library to look for novel inflammasome inhibitors. The assay detects IL-1B using AlphaLISA anti-IL-1B acceptor and donor beads. Human THP-1 cells were incubated with Canvass compound for 1 hr, followed by stimulation with lipopolysaccharide and ATP to induce inflammasome activation. Compounds that inhibit activation is flagged and validated. A decreased emission signal, indicating reduced IL-1B secretion, is the desired outcome for this assay. National Center for Advancing Translational Sciences (NCATS), Rockville, MD National Institute of Health (NIH), Bethesda, Maryland
IL-1-beta qHTS protocol: Three microliters containing 3000 THP-1 cells were dispensed into the wells of solid, white, tissue culture treated Greiner 1,536-well plates. Library compounds and positive control, Glyburide, were pin-transferred (23 nL) by a Kalypsys pin-tool equipped with a 1,536-pin array, resulting in final compound concentration ranges of 2.5 nM to 57.5 uM. After 1 hr of cell culture incubation (37 °C, 5% CO2), 1 microL of 1 microg/mL lipopolysaccharide (250 ng/mL, final) and 5 mM ATP (1.25 mM, final) were added to stimulate the cells. After 16 hr of cell culture incubation with the compounds, 1.5 uL of anti-IL-1B acceptor beads (6 ug/mL, final) and biotinylated antibody (0.6 nM, final) were added to the plate, followed by a 1 hr incubation at ambient temperature. To detect the secreted IL-1B, 1.5 uL of AlphaLISA SA-Donor beads (24 ug/mL, final) were added, followed by 30 min of incubation in the dark at ambient temperature. The AlphaLISA signal was read by a PerkinElmer EnVision plate reader with an ultrasensitive luminescence detector and 1536 Plate HTS AlphaScreen aperture (excitation of 680nm and emission of 615nm).
% is scaled to controls: 0 for no effect and ±100 for the full control effect; potency is read from the fitted curve at half-maximal effect.

| Compound | outcome | Potency | activity change, negative = inhibition |
| --- | --- | --- | --- |
| COc1cc(C2C3=C(Cc4cc5c(cc42)OCO5)C(=O)OC3)cc(OC)c1OC (stereo not given) | inactive | – | – |
| C/C(=C\[C@H](C)C(=O)/C=C/CC1CC(=O)NC(=O)C1)[C@@H]1OC(=O)CCCC/C=C/[C@H](O)[C@@H](O)[C@@H]1C | – | 21.7 µM (active) | – |
| CC[C@@H](C)[C@H]1NC(=O)C(CC(C)C)NC(=O)[C@@H](CC(C)C)NC(=O)[C@H](Cc2c[nH]c3ccccc23)NC(=O)CNC(=O)[C@@H](CC(N)=O)NC1=O (stereo partly drawn) (cyclo(GW[dL][ξL][dI][dN])) | inactive | – | – |
| CC[C@H](O)CCCCC[C@@H]1NC(=O)[C@H]2CCCCN2C(=O)[C@H]([C@H](C)CC)NC(=O)[C@H](Cc2cn(OC)c3ccccc23)NC1=O | – | – | -23.1% (inactive) |
| COc1cc2c(cc1OC)[C@@H](c1ccc3c(c1)OCO3)C(C)C(C)C2=O (stereo not given in full) | inactive | – | – |
| O=c1cc(-c2ccc(O)cc2)oc2cc(O)c([C@@H]3OC(CO)[C@H](O)[C@@H](O)[C@H]3O)c(O)c12 (stereo not given in full) | inactive | – | – |
| C/C1=C/[C@@H](C)[C@H](O)[C@@H](O)/C=C/CC/C=C/C(=O)O[C@@H]1[C@H](C)C(=O)/C=C/CC1CC(=O)NC(=O)C1 | – | – | -25.8% (inactive) |
| CO[C@@H](C[C@@H](C)[C@@H](O)/C=C/C=C/CNC(=O)C(C)(C)[C@H](O)\C(C)=C/C=C\C=C\Cc1cnco1)[C@]1(O)[C@@H](C)C(=O)N(C)[C@@]12COC2=O | inactive | – | – |
| C=C[C@@](C)(O)CC[C@@H]1[C@@]2(C)CCCC(C)(C)[C@@H]2CC[C@@]1(C)O | – | – | -21% (inactive) |
| CC(C)C[C@@H]1c2c(O)c(C=O)c(O)c(C=O)c2O[C@]2(C)C=C[C@@H](C(C)C)C[C@H]12 | – | – | 2.27% (inactive) |
| COc1c(O)cc2c(c1O)C(=O)c1c(coc1C)C2=O | – | – | -13.7% (inactive) |
| CC(=O)O[C@H]1c2ccccc2-c2c3c(cc4c2[C@@H]1N(C(C)=O)CC4)OCO3 | inactive | – | – |
| C=C1CC[C@@H](O[C@H]2C[C@@](O)([C@H](C)NC(=O)c3[nH]c(C)c(Cl)c3Cl)[C@H](O)[C@@H](C)O2)[C@@H]2C=C[C@H](C)C(/C(O)=C3/C(=O)[C@H](C(C)C)N([C@@H]4O[C@H](C)[C@H](OC(N)=O)[C@H](OC(C)=O)[C@@H]4OC)C3=O)[C@@H]12 (stereo not given in full) | inactive | – | – |
| Oc1ccc(C2Oc3cc(O)c4c(c3[C@@H]2c2cc(O)cc(O)c2)[C@H]2C(c3ccc(O)cc3)c3c(O)cc5c(c3[C@H]2C4c2ccc(O)cc2)[C@H](c2cc(O)cc(O)c2)C(c2ccc(O)cc2)O5)cc1 (stereo not given in full) | – | – | -6.4% (inactive) |
| CO[C@@H]1[C@H](O)[C@@H](C)O[C@@H](OC[C@@H]2C(C)OC(=O)/C=C/[C@H](C)C(O[C@@H]3O[C@H](C)CC4(OC(=O)O[C@@H]4C)C3O)[C@@H](C)CC(C)C(=O)/C=C/[C@H]3OC23)[C@@H]1OC (stereo not given in full) | – | – | -19.1% (inactive) |
| C/C(=C\CC[C@@H](C)[C@H]1CC[C@]2(C)C3=CCC4C(C)(C)[C@@H](O)C[C@@H](O)[C@]4(C)C3[C@H](O)C[C@@]12C)CO (stereo not given in full) | – | – | -17.9% (inactive) |
| C[C@H]1C=C[C@H]2CCCC[C@@H]2[C@H]1C(=O)[C@H]1CC2=C(C(=O)O)CCN2C1=O | – | – | -3.08% (inactive) |
| C/C=C/c1cc2c(c(=O)o1)C(=O)[C@@H](O)[C@H](C)O2 | – | 21.7 µM (active) | – |
| CO[C@H]1[C@@H](OC(=O)/C(C)=C\[C@@H]2O[C@@H]2[C@H]2O[C@H]2C)[C@H](O)[C@H](OCC23C[C@@H]4[C@H](C)CC[C@H]4C4(C=O)CC2C=C(C(C)C)C34C(=O)O)O[C@@H]1C (stereo not given in full) | – | – | 0.801% (inactive) |
| C=C(Cl)[C@](Cl)(CBr)CC[C@@H](Br)C(C)(C)Cl | – | 4.85 µM (active) | – |

| Compound | outcome | Potency | activity change, negative = inhibition |
| --- | --- | --- | --- |
| C/C(=C\[C@H](C)C(=O)CCCC1CC(=O)NC(=O)C1)[C@@H]1OC(=O)/C=C/CC/C=C/[C@H](O)[C@@H](O)[C@@H]1C | – | 6.11 µM (active) | – |
| CN1C(=O)C(=O)N2C(=C[C@]3(c4c[nH]c5ccccc45)c4ccccc4N[C@H]23)C1=O | inactive | – | – |
| CN1CCc2cc3c(c4c2C1(C)C(=O)c1cc(O)ccc1-4)OCO3 (stereo not given) | – | – | -9.23% (inactive) |
| COC(=O)C1=C[C@]23C[C@@H](C)CC[C@@H]2[C@@]2(C)CC[C@@H](C(C)C)[C@@](O)(O3)[C@@H]12 | – | – | -11% (inactive) |
| COc1ccc([C@@H]2c3cc4c(cc3C[C@H](C)C2C)OCO4)cc1OC (stereo not given in full) | inactive | – | – |
| COc1cc([C@@H]2c3cc4c(cc3C[C@@]3(O[C@@H]5O[C@H](CO)[C@@H](O)[C@H](O)[C@H]5O)COC(=O)[C@H]23)OCO4)cc(OC)c1OC | – | – | 3.07% (inactive) |
| O=C1c2c(O)cc(O)cc2OC(c2ccc(O)cc2)C1O (stereo not given) | – | – | -8.67% (inactive) |
| COc1ccc2[nH]c3c(c2c1)CCN1C[C@H]2C[C@@H](OC(=O)c4cc(OC)c(OC)c(OC)c4)[C@H](OC)[C@@H](OC)[C@H]2C[C@H]31 | – | – | 4.08% (inactive) |
| COc1cc2c(c(O)c1O)C(=O)c1c(coc1C)C2=O | – | 24.3 µM (active) | – |
| COC(=O)[C@@]12Oc3cccc(O)c3C(O)=C1C(=O)C[C@H](C)[C@H]2O | inactive [at 114 µM] | – | – |
| COc1cc(/C=C/C(=O)OC[C@@H](Cc2ccc(O)c(OC)c2)[C@@H](COC(=O)/C=C/c2ccc(O)c(OC)c2)Cc2ccc(O)c(OC)c2)ccc1O | – | 15.3 µM (active) | – |
| CC(C)=CCCC(C)(O)[C@H]1CC=C(C)C(O)C1 (stereo not given in full) | – | – | 1.88% (inactive) |
| C/C=C(/CO)C(=O)O[C@@H]1[C@H](O)[C@@H](C(=O)OC)O[C@@H]2C[C@H]3OC(n4cnc5c(N)ncnc54)[C@H](OC)[C@H]3O[C@@]12O (stereo not given in full) | – | – | 0.4% (inactive) |
| COC12OC1(C13OC1(OC)C(=O)c1cc4cc(C)oc(=O)c4c(O)c1C3O)C(O)c1c(cc3cc(C)oc(=O)c3c1O)C2=O (stereo not given) | inactive | – | – |
| C=C1CC[C@@H](Br)C(C)(C)[C@]12CC=C(C)C(=O)C2 | – | – | -0.876% (inactive) |
| O=Cc1ccc2n1C[C@]1(OC2)O[C@H](CO)[C@@H](O)[C@@H]1O | – | – | -0.125% (inactive) |
| O=C1OC(CCO)c2cccc(O)c21 (stereo not given) | inactive | – | – |
| O[C@H]1C=C2[C@H]3CN(Cc4cc5c(cc43)OCO5)[C@H]2C[C@@H]1O | inactive | – | – |
| CO[C@H]1/C=C/CCCCC(=O)O[C@@H](/C(C)=C/[C@H](C)C(=O)C[C@H](O)CC2CC(=O)NC(=O)C2)[C@@H](C)C1 | – | – | -10.5% (inactive) |
| O=c1cc(-c2ccc(O)c(O)c2)oc2cc(O[C@@H]3O[C@H](CO)[C@@H](O)[C@H](O)[C@H]3O)cc(O)c12 | – | – | -15.2% (inactive) |
